Each structure is given as a SMILES string. Screen size: about 48,000 compounds; about 120 (0.25%) were called active. Not shown: some 4% with an inconclusive outcome. The entries come from a sample that favours actives as a whole. A call without a number means that no potency is given here. Unmarked numbers belong to inactive results. The call rests on the fitted dose curve; in most records, active means well fitted activation curve with a large enough effect; inconclusive means small, poorly fitted or top-dose-only effect, or another doubt; inactive means no such curve, though single readings can be large or run the other way.
Potency means the concentration at half of the fitted maximal effect.

A short description of this experiment: Primary qHTS for Identification of Small Molecule Activators of Huntingtin-Antisense Promoter Activity. Further: nearly all actives have a fitted effect of over 55% in size. The note with it: HEK293 HTT-AS promoter firefly luciferase reporter, 24 h; series mostly up to 57.5 µM. From the text: Assay Provider: Russell L. Margolis M.D.
Department Neurology, Johns Hopkins University School of Medicine, Baltimore, MD
Huntington's Disease (HD) is a neurodegenerative disorder caused by a CAG repeat expansion in exon 1 of huntingtin (HTT). While there are currently no disease-modifying treatments for HD, recent efforts have focused on development of nucleotide-based therapeutics to lower HTT expression. As an alternative to siRNA or oligonucleotide methods, we hypothesized that suppression of HTT expression might be accomplished by small molecules that either (1) directly decrease HTT expression by suppressing HTT promoter activity or (2) indirectly decrease HTT expression by increasing the promoter activity of HTT-AS, the gene antisense to HTT that appears to inhibit expression of HTT.
We developed and employed a high throughput screen for modifiers of HTT and HTT-AS promoter activity using luminescent reporter HEK293 cells; of the 52,041 compounds tested, we identified 898 replicable hits. We used a rigorous stepwise approach to assess compound toxicity and the capacity of the compounds to specifically lower huntingtin protein in 5 different cell lines, including HEK293 cells, HD lymphoblastoid cells, mouse primary neurons, HD iPSCs differentiated into cortical-like neurons, and HD hESCs. We found no compounds which were able to lower huntingtin without lowering cell viability in all assays, though the potential efficacy of a few compounds at non-toxic doses could not be excluded.
SEQUENCE No. (1, 2, 3, etc.); […] (e.g., Cells, Incubation, Reagent, etc.); VALUE and DESCRIPTION.
1; Reagent; 4 uL; 2,500 Hek293 luciferase reporter cells per wells
3; Compound; 23 nL; Control inhibitor / compound library
5; Reagent; 2.5 uL; Firefly Luc reagent; Dual-Glo Luciferase Reporter Assay System (Promega)
6; Time; 10 min; room temperature incubation
7; Detection; Luminescence; FLuc
NOTES (numbers refer to sequence above)
1; High-throughput screening, measuring luminescence from a Hek293 luciferase reporter, was performed in 1,536 well white-walled tissue-culture treated plates. 2,500 cells were plated in 4 µL of Opti-MEM per well using a Multidrop Combi Reagent Dispenser (ThermoFisher).
2; Assay plates were cultured for 24 hours.
3; Control inhibitor (PTC124; final concentration of 50 uM) and compound library (at final concentrations of 460 nM - 57.5 uM) were added to the assay plate using the Kalypsis Pintool Robotic System equipped with 1536 pinheads.
4; Cells were then incubated for 24 hours at 37 degrees C prior to luminescence measurements.
5; In all cases, luminescence was measured using the Dual-Glo Luciferase Reporter Assay System (Promega) following the manufacturer's instructions.
6; Room temperature incubation.
7; Luminescence signal was obtained using the PerkinElmer ViewLux plate reader. Results were normalized to vehicle control (0% activity) and zero RLU (-100% activity).
(In qHTS, concentration-response curves come from the screen itself.)
For the compound `CCOc1ccc(CNC(=O)c2ccc3c(c2)nnn3C2CCCC2)cc1`, the activity change, positive = activation entry was “inactive”.

Turning to `COc1ccc(CCNC(=O)c2ccc(CSCc3ccc(C)cc3)o2)cc1OC`, the activity change, positive = activation result is “inactive”.

Turning to `Cc1cccc(N2CCN(c3ccc(C(=O)O)cc3NC(=O)c3ccccc3F)CC2C)c1` (centres undefined), the activity change, positive = activation entry was “inactive”.

In the case of `CC(=O)c1ccc(NC(=O)c2nc(-c3ccc(C)cc3)n3c2CCCCC3)cc1`, the activity change, positive = activation result was “inactive”.

As to `Cc1cccc(S(=O)(=O)c2cn(Cc3ccccc3)c3cc(N4CCOCC4)c(F)cc3c2=O)c1`, the activity change, positive = activation result is “inactive”.

Turning to `CCC(=O)N1c2ccccc2CC1C(=O)N1CCN(c2cccc(OC)c2)CC1` (centres undefined), the activity change, positive = activation entry is “inactive”.

Regarding `O=C(CSc1nc2c(c(=O)[nH]1)CN(Cc1ccc3c(c1)OCO3)CC2)Nc1cc(F)ccc1F`, the activity change, positive = activation result was “inactive”.

As to `CCOC(=O)c1ccc(NC(=O)CC2C(=O)N(c3ccccc3)C(=O)N2Cc2cccs2)cc1` (centres undefined), the activity change, positive = activation entry is “inactive”.

On to `Cc1nc(SCC(=O)Nc2ccc(C(=O)O)cc2)n[nH]1`, for which the activity change, positive = activation entry was “inactive”.

Regarding `COc1ccc2[nH]c3c(c2c1)CCN(C(=O)CCC1CCCC1)C3c1ccc(F)cc1` (centres undefined), the activity change, positive = activation result was “inactive”.

In the case of `COc1cccc(-n2c(=O)c3c(C)c(C(=O)N(C)C)sc3n(CC(=O)NCCc3ccc(OC)c(OC)c3)c2=O)c1`, the activity change, positive = activation result is “inactive”.

For `Cc1ccc(-c2noc(-c3nnn(-c4cccc(C(F)(F)F)c4)c3N)n2)cc1`, the activity change, positive = activation result is “inactive”.

Consider `O=C(NCc1ccc(Cl)cc1)c1ccc2c(c1)nnn2C1CCCC1`, for which the activity change, positive = activation entry was “inactive”.

As for `O=C(NC1CC(=O)N(c2ccc(F)cc2)C1)c1cccs1` (centres undefined), the activity change, positive = activation result is “inactive”.

In the case of `Cc1nn(C(=O)c2c(F)cccc2F)c(C)c1S(=O)(=O)N1CCOCC1`, the activity change, positive = activation result is “inactive”.

With `CC[C@]12C=CCN3CC[C@@]4(c5cc([C@@]6(C(=O)OC)C[C@H]7C[C@@H](C(C)(F)F)CN(Cc8c6[nH]c6ccccc86)C7)c(OC)cc5N(C)[C@H]4[C@@](O)(C(=O)OC)[C@H]1OC(C)=O)[C@@H]32`, the activity change, positive = activation result was “inactive”.

With `Cn1c(=O)c(=O)n(C)c2cc(NC(=O)c3ccccc3Br)ccc21`, the activity change, positive = activation result is “inactive”.

On to `Fc1ccc(CN2CCc3nc(Nc4ccccc4)ncc3C2)cc1F`, for which the activity change, positive = activation result was “inactive”.

As for `COc1ccccc1NC(=O)C1=C(C)Nc2nc(SCC(=O)c3ccc(C)cc3)nn2C1c1ccccc1C` (centres undefined), the activity change, positive = activation result was “inactive”.

Regarding `COc1ccc(NC(=O)CCCc2nnc3n(CCC(C)C)c(=O)c4sccc4n23)c(OC)c1`, the activity change, positive = activation result is “inactive”.

On to `O=C(Nc1ccc(C(=O)OCc2cc(=O)n3nc(C4CC4)sc3n2)cc1)c1ccc(F)cc1`, for which the activity change, positive = activation result is “inactive”.

`O=C(NCc1ccccc1)C(=O)NCC(c1ccco1)S(=O)(=O)c1ccc(Cl)cc1` (centres undefined): the activity change, positive = activation entry was “inactive”.

Regarding `Cc1cc(C)cc(NC(=O)Cn2nc(N3CCN(c4ccccc4)CC3)ccc2=O)c1`, the activity change, positive = activation result was “inactive”.

Regarding `COc1ccc(OC)c(-c2noc(N3CCN(c4cc(Cl)ccc4C)CC3)n2)c1`, the activity change, positive = activation entry is “inactive”.

Take `CCCN(CCC)C(=O)C(Cc1ccccc1)NS(=O)(=O)c1ccc2c(c1)c(=O)n(C)c(=O)n2C` (centres undefined): the activity change, positive = activation entry was “inactive”.

With `COc1ccc(-n2c(=O)c3sc4ccccc4c3n(CC(=O)Nc3cccc(C)c3)c2=O)cc1`, the activity change, positive = activation result was “inactive”.

Take `Cc1ccc(C(=O)Nc2cc3c(cc2N2CCCC2)n(C)c(=O)c(=O)n3C)cc1`: the activity change, positive = activation result was “inactive”.

Turning to `CO[C@@H]1[C@@H](O)[C@H](O)[C@@H](n2c3c(Cl)cccc3c3c4c(c5c6cccc(Cl)c6[nH]c5c32)C(=O)NC4=O)O[C@@H]1CO`, the activity change, positive = activation result is “inactive”.

In the case of `Cc1ccc(C)c(OCC(=O)Nc2sc3c(c2C#N)CCCC3)c1C`, the activity change, positive = activation was -6.79% [at 11.5 µM, percent change from vehicle, -100% = no light].

Consider `COc1ccc(CCNC(=O)c2ccc(-n3c(C)cc4c3CCCC4)cc2)cc1OC`, for which the activity change, positive = activation result was “inactive”.

Regarding `Oc1ccccc1-c1nc2ccc(Cl)cn2c1Nc1ccc2c(c1)OCCO2`, the activity change, positive = activation result was “inactive”.

As to `Cc1cccc(C(=O)N2CCc3cc(CNC(=O)Cc4ccc(F)cc4)ccc32)c1`, the activity change, positive = activation entry was “inactive”.

For the compound `COc1cccc(-n2ccn(CC(=O)NCc3ccc(C)cc3)c(=O)c2=O)c1`, the activity change, positive = activation entry was “inactive”.

With `CCCOC(=O)c1c(NC(=O)c2cc3nc(-c4ccc(OC)cc4)cc(C(F)(F)F)n3n2)sc2c1CCCC2`, the activity change, positive = activation result is “inactive”.

For `Cc1ccccc1CNC(=O)CSc1nnc(C)c2c(C)n(-c3ccccc3)nc12`, the activity change, positive = activation result was “inactive”.

With `COc1ccc(-c2onc(C)c2C)cc1S(=O)(=O)NCCc1ccccc1`, the activity change, positive = activation result is “inactive”.

On to `COC(=O)c1cccc(Cn2nnc3sc4c(c3c2=O)CCC(C(C)(C)C)C4)c1` (centres undefined), for which the activity change, positive = activation entry was “inactive”.

For `O=C(c1ccc(Br)cc1)N(Cc1cccs1)c1ccc(F)cc1`, the activity change, positive = activation result is “inactive”.

As to `CC(=O)N1CCCc2cc(S(=O)(=O)N3CCC(C(=O)NCc4ccc(F)cc4)CC3)ccc21`, the activity change, positive = activation entry was “inactive”.

As for `CCOc1ccc(NC(=O)c2c(NCc3cccc(OC)c3OC)sc3c2CCC3)cc1`, the activity change, positive = activation result was “inactive”.

Consider `CCOc1ccccc1C(=O)NCc1ccc2c(c1)CCN2C(=O)c1ccc(F)cc1`, for which the activity change, positive = activation entry is “inactive”.

Take `Cc1cc(Br)ccc1NC(=O)Cn1cnc2sc(C)c(S(=O)(=O)N3CCN(C)CC3)c2c1=O`: the activity change, positive = activation entry is “inactive”.

Take `CCOc1ccc(-c2cc3c(=O)n(CC(=O)NCc4ccc(OC)cc4)ccn3n2)cc1`: the Potency was 0.447 µM (active).

For the compound `CCn1c(C)c(C)c2cc(C(=O)N3CCN(c4cccc(C)c4C)CC3)ccc21`, the activity change, positive = activation result was “inactive”.
